Bioassay records as filed in PubChem.
D2 antagonist: antagonists of human D2 dopamine receptor | AID 485344 | inhibition, % at 10 µM | HEK293 TREx D2 cells, calcium flux, dopamine EC80 | 340,000 compounds, 2% hits; in the data active = inhibition above about 30%; inactive = below that, where a call was filed; also: 0% is about no effect
Target sequence (P14416 whole entry, looked up): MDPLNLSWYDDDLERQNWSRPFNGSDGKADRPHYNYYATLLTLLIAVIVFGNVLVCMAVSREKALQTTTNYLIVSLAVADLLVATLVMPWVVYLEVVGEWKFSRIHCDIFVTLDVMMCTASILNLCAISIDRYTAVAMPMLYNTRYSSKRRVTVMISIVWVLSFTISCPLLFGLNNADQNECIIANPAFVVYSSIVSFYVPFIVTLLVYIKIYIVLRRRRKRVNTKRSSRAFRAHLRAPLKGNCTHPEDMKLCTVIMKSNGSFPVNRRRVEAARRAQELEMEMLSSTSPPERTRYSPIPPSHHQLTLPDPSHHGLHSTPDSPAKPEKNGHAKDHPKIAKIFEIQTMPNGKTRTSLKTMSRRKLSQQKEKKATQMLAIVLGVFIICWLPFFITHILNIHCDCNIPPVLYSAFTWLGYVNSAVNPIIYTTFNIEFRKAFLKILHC
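Overnight-induced (tetracycline, 30 C) HEK293 T-REx cells carrying force-coupled D2 receive a no-wash calcium dye, then compound, then EC80 dopamine at 180 s; signals are read kinetically throughout.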
D2 ag-1: D2 dopamine receptor (human) agonism | 340,000 compounds, 0.53% hits | HEK293 T-REx D2 cells, calcium flux agonist mode | activation, % at 2 µM;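 active = activation over 3 SD above normal in the single-dose calcium agonist read, cut at about 30% in these data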; also: 0% is about no effect
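Agonism scored from kinetic calcium signal (1 read/sec, 180 s) following compound pin transfer, after a 10 s baseline. Cells: HEK293 Trex line expressing inducible D2 receptor coupled to calcium, dye-loaded after overnight culture at 30 C.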
D2 PAM-1: human D2 receptor positive allosteric modulation. P14416. DiscoveRx D2 beta-arrestin cells, luminescence, 90 min; 100% = 57 uM dopamine signal. potentiation, % (no concentration beside the values). 360,000 compounds, 0.23% hits. AID 624464; in the data active = potentiation above about 50%; inconclusive = mostly about 30% to 49%
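D2 cells co-treated with compound plus 50 nM dopamine (EC20) for 90 min at 37 deg C to detect potentiation. Beta-arrestin recruitment was read as enzyme-fragment luminescence after 1 h at ambient temperature. Full response was set by 57 uM dopamine.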
D2 PAM-2: D2 dopamine receptor (human) potentiation; potentiation, % at 10 µM; 340,000 compounds, 0.34% hits; HEK293 T-REx D2, calcium flux, EC20 dopamine potentiation; P14416;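 active = potentiation over 3 SD above the plate norm, cut at about 30% in these data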; also: 0% is about no effect
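Potentiation of an EC20 dopamine calcium response is measured in a force-coupled, tetracycline-inducible Hek293 Trex D2 line. Compound-only kinetic reads over 180 s flag agonists before dopamine addition.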
D2 ag-2: human D2 receptor agonism in beta-arrestin assay. DiscoveRx PathHunter D2 beta-arrestin, luminescence, 90 min; 100% = 57 uM dopamine signal. activation, % (no concentration beside the values). 360,000 compounds, 0.084% hits. AID 624465; in the data active = activation above about 40%; inconclusive = between about 15% and that limit
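DiscoveRx PathHunter D2 beta-arrestin cells (2,100/well) attached overnight, then compound-stimulated 90 min at 37 C in HBSS/10 mM HEPES/0.1% Tween-20 buffer; beta-galactosidase complementation read by luminescence after 1 h at ambient temperature. Dopamine 57 uM final (EC100) as control.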
Numbers without * were called inactive; ? = inconclusive; . = not tested or not shown. In the library only some 2.4% were active in any assay of this set; here they are far more common.

SMILES	D2 antagonist	D2 ag-1	D2 PAM-1	D2 PAM-2	D2 ag-2
O=C(c1cc(-c2ccccc2)on1)N1CCN(c2ccccc2)CC1	4.3	-0.4	-7.2	3.7	5.0
CCc1cc(=O)n2c([nH]c3ccccc32)c1C#N	25.4	.	0.7	-11.2	-2.9
CCC(CNc1cc(OC)cc2cccnc12)NC1CCCCC1 (stereo not given)	47.1*	-0.9	-19.3	-18.3	7.3
O=C(Cc1cccs1)Nc1cc(S(=O)(=O)N2CCCCC2)ccc1Cl	-17.3	1.1	-0.1	76.6*	-0.3
c1ccc(-c2noc(CN3CCc4sccc4C3)n2)cc1	35.3*	0.4	10.3	3.4	2.1
Cc1ccccc1CCNC(=O)c1ccc(Cn2c(=O)c3cccn3c3cccnc32)cc1	.	-1.1	.	-3.3	.
NNC(=O)CN1C(c2ccccc2)=Nc2ccc(Br)cc2C1c1ccccc1 (stereo not given)	81.5*	-0.2	-17.0	-32.1	-5.8
CCc1cc(=O)oc2cc(C)cc(OCC(=O)N3CCC(C(=O)NC(C)C)(c4ccccc4)CC3)c12	53.1*	0.7	3.1	-13.0	3.8
O=C(N/N=C/c1ccsc1)c1ccccn1	39.1*	0.1	-4.9	-8.5	-4.6
CCCN1CCC(NC(=O)Cc2ccccc2C)CC1	1.3	0.8	-4.9	-12.6	-3.9
O=C(c1ccccc1Cl)N1CCN(Cc2ccc3c(c2)OCO3)CC1	-5.7	-1.6	-2.9	10.5	-2.8
CCc1ccc(NC(=O)c2ccc3ncsc3c2)cc1	-7.1	0.0	.	-12.3	.
c1ccc(-c2cn3c(n2)SCC3)cc1	4.3	-1.1	-18.3	30.2*	-3.1
CC1CC(OCC(O)CN2CCOCC2)CC(C)(C)C1 (stereo not given)	45.8*	-0.1	1.3	-3.7	1.1
O=C(C1CC1)N1CCc2cc(Br)cc(S(=O)(=O)NCCN3CCOCC3)c21	39.9*	0.3	-8.6	-16.3	0.0
COc1ccc(OC)c(/C=C/c2nc3ccccc3c(=O)n2-c2ccc(F)c(Cl)c2)c1	.	0.6	.	-13.2	.
Cn1c(=O)c2[nH]c(-c3ccccc3Cl)c(O)c2n(C)c1=O	.	.	25.1	.	3.8
COc1cc(Nc2nc3ccc(Cl)cc3nc2-n2nc(C)cc2C)cc(OC)c1	.	0.3	.	0.1	.
N/C(=N\OC(=O)c1cccc(Br)c1)c1ccc([N+](=O)[O-])cc1	0.6	-0.6	13.6	-7.2	50.6*
COc1ccc(S(=O)(=O)Nc2ccc(N3CCOCC3)cc2)cc1Br	30.5*	0.0	-35.9	5.3	-0.4
COCCN(C(=O)CCC(=O)Nc1cc(C)on1)C(C(=O)NC(C)(C)C)c1ccccc1Cl (stereo not given)	45.3*	-2.9	-1.8	.	1.0
CCOc1ccccc1NC(=O)C1CCN(S(=O)(=O)c2ccc3[nH]c4c(c3c2)CCCCC4)CC1	.	0.3	.	4.3	.
CCn1cc(C(=O)N[C@@H](C)C(=O)OC)c(=O)c2cc3c(cc21)OCO3	44.4*	0.9	-2.7	-3.9	-4.1
CC(C)(C)SCCNC(=O)CN(c1ccccc1)S(=O)(=O)c1ccc(F)cc1	32.2*	0.7	-0.8	-3.6	-2.8
Cc1ccc2ncccc2c1	-6.7	0.4	-8.2	5.7	-0.8
SMILES	D2 antagonist	D2 ag-1	D2 PAM-1	D2 PAM-2	D2 ag-2
CC(=O)N1CCN(c2ccc(NCc3ccc(C)cc3)cc2)CC1	-5.1	0.1	29.9	-16.5	-1.4
CC(=O)N(c1ccccc1)c1nc(C)cc(C)c1C#N	35.3*	1.4	-21.6	-3.9	-3.5
CCc1ccc(NC(=O)N(Cc2c[nH]c3ccccc23)C2CCCCCC2)cc1	.	-0.5	.	22.8	.
COc1ccc(CCNC(=O)C(=O)NCC(c2ccco2)S(=O)(=O)c2ccc(C)cc2)cc1 (stereo not given)	.	0.3	.	.	.
COc1ccc(C)cc1NC(=O)NC1CCN(Cc2ccccc2)CC1	75.1*	0.9	-20.1	-25.5	-0.2
O=C(CSc1ncnc2nc[nH]c12)c1ccc([N+](=O)[O-])cc1	-0.6	-0.8	55.6*	2.7	13.5
O=C(O)c1ccccc1C(=O)NC1Cc2ccccc2C1	6.4	35.5*	3.6	-11.5	1.1
COc1cc(C(=O)NCC(=O)N/N=C(\C)Cc2ccccc2)cc(OC)c1OC	-7.9	0.0	-8.3	36.9*	2.0
CCCCC(=NCCc1c(C)[nH]c2ccc(OC)cc12)C1=C(O)CC(c2ccccc2)CC1=O (stereo not given)	-13.1	5.7	-19.9	32.6*	2.2
Cc1cc(=O)oc2c(C)c(OCC(=O)Nc3cccnc3)ccc12	35.8*	0.3	-0.3	-3.2	2.7
Cc1ccc(-c2csc(N3CCN(c4cc5c(cc4Cl)nc(-c4ccncc4)n5CCN4CCCCC4)CC3)n2)cc1	3.8	-0.3	-11.5	5.0	-1.9
COc1cc2nc(Nc3ccc(C)c(C)c3)nc(N)c2cc1OC	30.4*	-1.0	-12.1	5.0	-2.9
Cc1ccccc1Nc1cc(C(=O)NCCCN2CCN(c3cccc(Cl)c3)CC2)c2ccccc2n1	.	-0.7	.	2.2	.
COc1cc2cc(CNc3ccccc3)c(=O)n(CC(=O)Nc3cccc(Cl)c3C)c2cc1OC	.	3.2	.	-7.9	.
O=C(CN1CCN(c2ccccc2)CC1)Nc1cccc(C(F)(F)F)c1	21.2	2.1	-21.2	-31.3	-0.5
COc1ccccc1N1CCN(CCC(=O)Nc2cccc(Cl)c2)CC1	96.2*	36.0*	-26.1	-39.0	-1.6
CCOC(=O)N1CCN(C(=O)CSc2nnc(Cc3ccccc3)o2)CC1	-0.6	0.6	2.6	30.8*	-1.6
O=C(NCCC1CCCCN1S(=O)(=O)c1ccccc1)C(=O)NCCN1CCOCC1 (stereo not given)	-0.2	0.6	-21.1	-0.7	-9.3
CC(=O)Nc1ccc(S(=O)(=O)Nc2c(C)n(C)n(-c3ccccc3)c2=O)cc1	-0.2	-0.7	-8.5	2.5	-2.1
CC(=NNC(=O)C(C)SC(C)C(=O)NN=C(C)c1cccnc1)c1cccnc1 (stereo not given)	.	.	5.0	.	5.5
Cc1cc(C)cc(-n2ccnc2SCC(=O)Nc2ccc(C)cc2C)c1	.	-4.0	.	1.2	.
NC(=O)CCC(NC(=O)c1ccc(Cl)cc1)C(=O)NCCc1ccc2c(c1)OCCO2 (stereo not given)	42.2*	-0.3	-11.5	8.0	-5.9
Cc1cc(Br)ccc1NC(=O)CNC(=O)CNc1cccc([N+](=O)[O-])c1	30.5*	-0.1	-28.0	-11.0	0.4
Clc1ccc(SCCOCCN2CCCCC2)cc1	-12.2	0.3	-20.7	-25.8	-1.3
CC1(c2ccc3noc(-c4ccccc4)c3c2)OCCO1	-12.4	-0.5	58.4*	15.8	14.4
Cc1[nH]c2ccccc2c1CCNC(=O)c1ccc2c(c1[N+](=O)[O-])C(=O)c1ccccc1C2=O	-5.4	-0.2	93.1*	-9.2	?
CC(C)(C)NC(=O)NC(=O)CN1CCc2ccccc21	0.1	-0.8	1.0	6.2	-2.6
CCc1ccc(C2CC(c3ccccc3)Nc3nc(N)nn32)cc1 (stereo not given)	-13.2	-0.3	2.8	10.8	7.1
